MITF primary – human MITF inhibition, primary screen; 650,000 tested, 0.91% active; AlphaScreen MITF homodimerization, bead proximity signal; inhibition, % at 2.6 µM; AID 1259374; in the data active means inhibition above about 50%;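 further: 0% = vehicle wells with protein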
FBW7 activator – activators of human E3 ligase FBW7; AlphaScreen FBW7–phospho-cyclin E peptide binding, activator screen; normalized activity (activation), % at 26.1 µM; 650,000 tested, 0.13% active; AID 1259310; in the data active means normalized activity above about 1.9%;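 further: purified mutant Fbw7 with reduced substrate affinity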
Target sequence (Q969H0 whole entry, looked up): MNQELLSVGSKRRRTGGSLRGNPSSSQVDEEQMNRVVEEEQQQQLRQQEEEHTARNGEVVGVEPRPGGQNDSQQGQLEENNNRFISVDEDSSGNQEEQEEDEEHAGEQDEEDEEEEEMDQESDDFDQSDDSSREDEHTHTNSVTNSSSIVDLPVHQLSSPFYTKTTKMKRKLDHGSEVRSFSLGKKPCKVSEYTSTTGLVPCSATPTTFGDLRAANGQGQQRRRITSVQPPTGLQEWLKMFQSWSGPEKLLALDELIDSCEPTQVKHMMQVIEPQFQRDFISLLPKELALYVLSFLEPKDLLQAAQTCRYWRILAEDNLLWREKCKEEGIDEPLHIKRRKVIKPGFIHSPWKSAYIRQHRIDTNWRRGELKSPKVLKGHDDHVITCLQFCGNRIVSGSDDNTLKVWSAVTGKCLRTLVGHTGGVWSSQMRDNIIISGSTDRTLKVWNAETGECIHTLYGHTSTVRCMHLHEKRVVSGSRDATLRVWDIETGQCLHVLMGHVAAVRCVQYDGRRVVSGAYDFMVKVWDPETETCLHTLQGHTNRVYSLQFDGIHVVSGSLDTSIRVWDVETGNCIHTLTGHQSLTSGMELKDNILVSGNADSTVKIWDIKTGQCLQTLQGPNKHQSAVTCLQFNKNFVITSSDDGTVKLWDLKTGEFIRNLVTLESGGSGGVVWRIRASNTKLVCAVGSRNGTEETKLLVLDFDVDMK
TEAD-YAP inh – TEAD-YAP interaction inhibition; HEK-TIYL cells, TEAD-Gal4/YAP UAS-luciferase luminescence; inhibition, % at 9.12 µM; 640,000 tested, 1.4% active; in the data active means inhibition above about 32%;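 further: 0% = median of test compound wells and 100% = reference inhibitor wells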
GPR151 ag – activators of human GPR151 | Q8TDV0 | PathHunter beta-arrestin GPR151 cells, luminescence | activation, % at 11.2 µM | 650,000 tested, 1% active; in the data active means activation above about 4.9%;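 further: 0% = median of compound wells and 100% = cells with positive control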
The depositor's hits bear a star. Rows were chosen to be rich in hits. Some 3.5% of all compounds tested hit in one or more screens of this group.

How did COc1ccccc1CN(Cc1cc2ccc(C)cc2n2nnnc12)C(=O)N(C)C do in these assays?
MITF primary: 20; FBW7 activator: 0; TEAD-YAP inh: 8; GPR151 ag: 0

What do the screens show for `Brc1ccc(-c2cc(-c3ccc4ccccc4c3)nc(-c3ccc4ccccc4c3)c2)cc1`?
MITF primary: 8; FBW7 activator: 0; TEAD-YAP inh: -9; GPR151 ag: 2

What do the screens show for `COC(=O)c1ccc(S(=O)(=O)N2CCCc3ccccc32)cc1`?
MITF primary: -12; FBW7 activator: 0; TEAD-YAP inh: 62*; GPR151 ag: 2

How did COCCN(CCOC)C(=O)c1c[nH]c2ccc(S(=O)(=O)N(C)c3ccc(Cl)cc3)cc2c1=O do in these assays?
MITF primary: -3; FBW7 activator: 0; TEAD-YAP inh: 3; GPR151 ag: 2

What do the screens show for `CC(C)N(CCNc1nc(Nc2nc3ccccc3n2C)nc2c1ncn2Cc1ccc(C(F)(F)F)cc1)C(C)C`?
MITF primary: 0; FBW7 activator: 0; TEAD-YAP inh: 0; GPR151 ag: 3

Results for CC(=O)c1ccc(NC(=O)c2noc3c2CCC3)cc1 ?
MITF primary: 25; FBW7 activator: 0; TEAD-YAP inh: 80*; GPR151 ag: -3

How did Cc1cnn(C(=O)c2ccc(Br)s2)c1 do in these assays?
MITF primary: 13; FBW7 activator: 0; TEAD-YAP inh: -7; GPR151 ag: 1

How did CCc1c(-c2ccccc2)n(CCO)c2nc3c(c(=O)n(C)c(=O)n3C)n12 do in these assays?
MITF primary: 18; FBW7 activator: 0; TEAD-YAP inh: 64*; GPR151 ag: 2

What do the screens show for `CN(C1=C(N2CCOCC2)C(=O)c2ccccc2C1=O)c1ccccc1`?
MITF primary: 51*; FBW7 activator: -1; TEAD-YAP inh: 14; GPR151 ag: 1

What do the screens show for `CCCc1ccc(OCC(=O)Nc2nccs2)cc1`?
MITF primary: 0; FBW7 activator: 0; TEAD-YAP inh: 81*; GPR151 ag: -4

What do the screens show for `CCC(Sc1nc2n[nH]c(C)c2c(=N)n1-c1cccc(C)c1)C(=O)N(CC)CC` (centres undefined)?
MITF primary: 4; FBW7 activator: 0; TEAD-YAP inh: 39*; GPR151 ag: 0

Results for CCn1cc(CN2CCN3C(=O)[C@@H](CC(C)C)NC(=O)[C@H]3C2)c(C)n1 ?
MITF primary: -14; FBW7 activator: 0; TEAD-YAP inh: 0; GPR151 ag: 1

Results for COc1ccc(OC)c(/C=C2\SC(N3CCCCCC3)=NC2=O)c1 ?
MITF primary: -11; FBW7 activator: 0; TEAD-YAP inh: -5; GPR151 ag: -1

What do the screens show for `c1cncc(CNc2ncnc3nc(Nc4ccc5ncccc5c4)[nH]c23)c1`?
MITF primary: -3; FBW7 activator: 0; TEAD-YAP inh: 38*; GPR151 ag: -2

Results for CCCC(=O)NC(c1ccc(OC)cc1)c1c(O)ccc2ccccc12 (centres undefined) ?
MITF primary: -15; FBW7 activator: 0; TEAD-YAP inh: 44*; GPR151 ag: 0

Results for NC(C(=O)N1CCC(Nc2ccc3[nH]ncc3c2)CC1)c1ccc(-c2ccccc2)cc1 (centres undefined) ?
MITF primary: 3; FBW7 activator: 0; TEAD-YAP inh: 38*; GPR151 ag: -1

How did Cc1cc2c(cc1S(=O)(=O)NC1CCCC(C)C1C)OCC(=O)N2 (centres undefined) do in these assays?
MITF primary: -11; FBW7 activator: 0; TEAD-YAP inh: -9; GPR151 ag: 0

Results for COc1ccc(S(=O)(=O)N/N=C(/C)c2ccc(Cl)cc2)cc1 ?
MITF primary: -7; FBW7 activator: 0; TEAD-YAP inh: -6; GPR151 ag: 0

How did COc1cc(-c2cnc(N)c(N3CCN(C)CC3)n2)cc(OC)c1OC do in these assays?
MITF primary: 11; FBW7 activator: 1; TEAD-YAP inh: 0; GPR151 ag: 0

Results for COc1ccc(NC(=O)c2cnc(N3CCN(c4ccccn4)CC3)c3ccccc23)cc1OC ?
MITF primary: 2; FBW7 activator: 0; TEAD-YAP inh: 84*; GPR151 ag: 2

How did Oc1ccc(N=Cc2ccc[nH]2)cc1N=Cc1ccc[nH]1 do in these assays?
MITF primary: 87*; FBW7 activator: 0; TEAD-YAP inh: -2; GPR151 ag: 2

Results for CCOC(=O)C(=O)Nc1nnc(C(F)(F)F)s1 ?
MITF primary: 46; FBW7 activator: 0; TEAD-YAP inh: 1; GPR151 ag: 0

How did Cc1ccnc(NS(=O)(=O)c2ccc(NC(=O)/C=C/c3ccco3)cc2)n1 do in these assays?
MITF primary: 6; FBW7 activator: 0; TEAD-YAP inh: 10; GPR151 ag: 0

Results for COc1cccc(/C=N/N2C(=O)CSC2=S)c1O ?
MITF primary: 77*; FBW7 activator: -2; TEAD-YAP inh: -13; GPR151 ag: 0

Results for O=C1C(NC2CCCC2)=C(N2CCOCC2)C(=O)c2ccccc21 ?
MITF primary: 27; FBW7 activator: 0; TEAD-YAP inh: 79*; GPR151 ag: -3

How did COc1ccc(S(=O)(=O)Oc2ccc(C=C3C(=O)NC(=S)NC3=O)cc2OC)cc1 do in these assays?
MITF primary: -6; FBW7 activator: 0; TEAD-YAP inh: 54*; GPR151 ag: 0

What do the screens show for `CCOC(=O)c1c(C)oc2c1c1c(c3ccccc32)OCN(CCCN2CCOCC2)C1`?
MITF primary: 12; FBW7 activator: 0; TEAD-YAP inh: -64; GPR151 ag: 0

What do the screens show for `Nn1c(SCc2cc(=O)oc3cc(O)c(O)cc23)nnc1-c1ccncc1`?
MITF primary: 85*; FBW7 activator: -1; TEAD-YAP inh: -6; GPR151 ag: 0

What do the screens show for `CCC(c1nnnn1CS(=O)(=O)c1ccc(C)cc1)N1CCN(c2ccccc2)CC1` (centres undefined)?
MITF primary: 7; FBW7 activator: 0; TEAD-YAP inh: 0; GPR151 ag: 1

What do the screens show for `Oc1c(C(Nc2nccs2)c2ccccc2)ccc2cccnc12` (centres undefined)?
MITF primary: 24; FBW7 activator: -1; TEAD-YAP inh: 70*; GPR151 ag: 0

How did CCCN(CCC)C1=CC(=O)C(C)=CC1=O do in these assays?
MITF primary: 65*; FBW7 activator: 0; TEAD-YAP inh: 2; GPR151 ag: -2

What do the screens show for `CCC(C)NC(=O)c1cn(C2CCCCC2)c(=O)c2c1c1ccccc1n2C` (centres undefined)?
MITF primary: 14; FBW7 activator: 2.3*; TEAD-YAP inh: 4; GPR151 ag: 1

What do the screens show for `CC(=O)c1c(C)[nH]c(C(=O)OCC(=O)Nc2ccc(C)c(Cl)c2)c1C`?
MITF primary: 4; FBW7 activator: 0; TEAD-YAP inh: 9; GPR151 ag: 2

Results for COc1cccc(CC2(CO)CCCN(Cc3cc(OC)c(OC)c(OC)c3)C2)c1 (centres undefined) ?
MITF primary: -2; FBW7 activator: 0; TEAD-YAP inh: 1; GPR151 ag: -1

How did COc1cc(C=O)ccc1OCC(=O)c1ccccc1 do in these assays?
MITF primary: 1; FBW7 activator: 0; TEAD-YAP inh: 60*; GPR151 ag: -8

Screening data as filed in PubChem BioAssay.
